# Measured values from article PMC7862700, “An all-to-all approach to the identification of sequence-specific readers for epigenetic DNA modifications on cytosine”.
# Columns and labels:
# Assay in all cases: DAPPL (digital affinity profiling via proximity ligation, sequencing); 10 mM Tris-HCl pH 7.5, 50 mM NaCl, 1 mM DTT, 4% glycerol, room temperature, 30 min; GST-TFs on glutathione beads, 16-mer random dsDNA library, 0.1% formaldehyde crosslink after washing; high values mean tight binding
# [1] = target: T1, FLI1 (Homo sapiens, UniProt Q01543 1-452); details: protein: recombinant; tags: N-terminal GST; dsDNA, one strand shown
# T1 sequence: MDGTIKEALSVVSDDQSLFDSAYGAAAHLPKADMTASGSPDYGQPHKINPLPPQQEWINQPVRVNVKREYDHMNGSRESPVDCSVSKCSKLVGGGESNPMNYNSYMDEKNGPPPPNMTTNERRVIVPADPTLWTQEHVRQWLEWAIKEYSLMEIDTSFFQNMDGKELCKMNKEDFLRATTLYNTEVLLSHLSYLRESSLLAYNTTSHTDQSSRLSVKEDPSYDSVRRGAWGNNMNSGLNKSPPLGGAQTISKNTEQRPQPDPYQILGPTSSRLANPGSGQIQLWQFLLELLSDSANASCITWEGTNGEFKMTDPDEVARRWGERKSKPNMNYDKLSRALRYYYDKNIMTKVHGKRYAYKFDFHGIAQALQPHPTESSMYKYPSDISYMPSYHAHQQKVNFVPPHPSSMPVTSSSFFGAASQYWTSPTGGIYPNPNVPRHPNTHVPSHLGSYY
# Summary of the method: (§1)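 Binding signal is defined as a hexamer's read frequency for one factor over its frequency for the tag-only sample. To obtain reads, GST-fused human transcription factors were expressed in yeast, captured on glutathione beads, barcoded with DNA and pooled with that sample. Pools met 200 nmole of a 16-mer random double-stranded DNA library in Tris/NaCl/DTT/glycerol buffer for 30 min at room temperature before washing, 0.1% formaldehyde crosslinking, proximity ligation (BsaI/T4 ligase, 1 h, 37 °C), PCR and Illumina NextSeq500 sequencing.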
# [2] = target: T2, ELK1 (Homo sapiens, UniProt P19419 1-428); details: protein: recombinant; tags: N-terminal GST; dsDNA, one strand shown
# T2 sequence: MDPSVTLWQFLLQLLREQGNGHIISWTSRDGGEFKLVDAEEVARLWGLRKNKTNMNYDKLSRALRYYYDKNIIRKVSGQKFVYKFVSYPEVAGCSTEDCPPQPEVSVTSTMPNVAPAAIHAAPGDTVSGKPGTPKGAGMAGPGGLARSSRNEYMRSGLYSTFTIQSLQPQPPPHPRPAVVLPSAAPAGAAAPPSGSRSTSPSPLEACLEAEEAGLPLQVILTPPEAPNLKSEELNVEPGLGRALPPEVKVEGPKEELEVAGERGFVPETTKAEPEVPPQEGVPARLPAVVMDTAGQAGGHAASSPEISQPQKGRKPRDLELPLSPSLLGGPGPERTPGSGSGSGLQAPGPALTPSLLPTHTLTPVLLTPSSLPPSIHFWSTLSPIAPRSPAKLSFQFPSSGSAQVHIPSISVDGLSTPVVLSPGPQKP
# Summary of the method: as §1
# [3] = target: ELF1 (Homo sapiens, UniProt P32519 1-619); details: protein: recombinant; tags: N-terminal GST; dsDNA, one strand shown
# Summary of the method: as §1
# [4] = target: SPI1 (Homo sapiens, UniProt P17947 1-270); details: protein: recombinant; tags: N-terminal GST; dsDNA, one strand shown
# Summary of the method: as §1
# [5] = target: T3, ELK3 (Homo sapiens, UniProt P41970 1-407); details: protein: recombinant; tags: N-terminal GST; dsDNA, one strand shown
# T3 sequence: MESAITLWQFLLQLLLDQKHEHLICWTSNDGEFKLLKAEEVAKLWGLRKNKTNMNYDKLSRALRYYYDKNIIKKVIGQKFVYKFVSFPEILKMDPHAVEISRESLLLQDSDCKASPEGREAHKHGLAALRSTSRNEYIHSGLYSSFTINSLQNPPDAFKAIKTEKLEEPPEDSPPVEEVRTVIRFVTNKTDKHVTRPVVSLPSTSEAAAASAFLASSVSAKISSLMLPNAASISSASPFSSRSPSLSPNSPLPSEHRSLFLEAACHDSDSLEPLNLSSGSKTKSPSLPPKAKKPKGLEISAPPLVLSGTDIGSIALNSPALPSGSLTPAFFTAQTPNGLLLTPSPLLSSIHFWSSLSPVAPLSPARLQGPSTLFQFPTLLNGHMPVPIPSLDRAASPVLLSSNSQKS
# Summary of the method: as §1
# [6] = target: T4, ELK4 (Homo sapiens, UniProt P28324-2 1-405); details: protein: recombinant; tags: N-terminal GST; dsDNA, one strand shown
# T4 sequence: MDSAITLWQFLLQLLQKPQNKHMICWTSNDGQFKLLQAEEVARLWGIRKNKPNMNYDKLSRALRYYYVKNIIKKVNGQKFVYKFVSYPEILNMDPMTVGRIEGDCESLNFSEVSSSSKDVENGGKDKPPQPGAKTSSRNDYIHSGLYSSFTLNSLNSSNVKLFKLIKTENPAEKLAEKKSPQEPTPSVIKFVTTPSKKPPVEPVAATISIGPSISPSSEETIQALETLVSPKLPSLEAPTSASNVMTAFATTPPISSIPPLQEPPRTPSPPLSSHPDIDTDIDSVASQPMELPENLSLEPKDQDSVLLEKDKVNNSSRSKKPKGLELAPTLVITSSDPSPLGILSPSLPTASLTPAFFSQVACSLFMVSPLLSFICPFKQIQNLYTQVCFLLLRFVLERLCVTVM
# Summary of the method: as §1
# [7] = target: T5, ETV2 (Homo sapiens, UniProt O00321 1-342); details: protein: recombinant; tags: N-terminal GST; dsDNA, one strand shown
# T5 sequence: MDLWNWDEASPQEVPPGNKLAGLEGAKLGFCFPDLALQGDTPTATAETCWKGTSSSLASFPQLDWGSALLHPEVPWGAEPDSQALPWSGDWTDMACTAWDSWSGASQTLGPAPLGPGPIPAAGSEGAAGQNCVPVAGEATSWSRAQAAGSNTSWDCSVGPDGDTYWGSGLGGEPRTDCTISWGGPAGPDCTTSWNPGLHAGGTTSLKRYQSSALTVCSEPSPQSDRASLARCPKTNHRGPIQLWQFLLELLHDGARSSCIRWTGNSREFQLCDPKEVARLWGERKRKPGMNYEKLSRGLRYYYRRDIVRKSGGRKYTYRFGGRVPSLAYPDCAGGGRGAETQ
# Summary of the method: as §1
# [8] = target: T6, ETV3L (Homo sapiens, UniProt Q6ZN32 1-361); details: protein: recombinant; tags: N-terminal GST; dsDNA, one strand shown
# T6 sequence: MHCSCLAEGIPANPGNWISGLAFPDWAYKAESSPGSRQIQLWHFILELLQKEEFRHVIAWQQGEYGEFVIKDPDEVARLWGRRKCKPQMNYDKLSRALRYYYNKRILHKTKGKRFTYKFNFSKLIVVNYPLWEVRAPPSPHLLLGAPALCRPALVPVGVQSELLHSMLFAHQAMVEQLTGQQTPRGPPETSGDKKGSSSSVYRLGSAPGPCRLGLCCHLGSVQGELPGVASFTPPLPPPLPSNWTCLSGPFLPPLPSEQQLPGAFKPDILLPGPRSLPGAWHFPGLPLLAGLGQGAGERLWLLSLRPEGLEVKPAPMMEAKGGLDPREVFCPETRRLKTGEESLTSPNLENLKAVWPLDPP
# Summary of the method: as §1
# [9] = target: T7, ETS2 (Homo sapiens, UniProt P15036 1-469); details: protein: recombinant; tags: N-terminal GST; dsDNA, one strand shown
# T7 sequence: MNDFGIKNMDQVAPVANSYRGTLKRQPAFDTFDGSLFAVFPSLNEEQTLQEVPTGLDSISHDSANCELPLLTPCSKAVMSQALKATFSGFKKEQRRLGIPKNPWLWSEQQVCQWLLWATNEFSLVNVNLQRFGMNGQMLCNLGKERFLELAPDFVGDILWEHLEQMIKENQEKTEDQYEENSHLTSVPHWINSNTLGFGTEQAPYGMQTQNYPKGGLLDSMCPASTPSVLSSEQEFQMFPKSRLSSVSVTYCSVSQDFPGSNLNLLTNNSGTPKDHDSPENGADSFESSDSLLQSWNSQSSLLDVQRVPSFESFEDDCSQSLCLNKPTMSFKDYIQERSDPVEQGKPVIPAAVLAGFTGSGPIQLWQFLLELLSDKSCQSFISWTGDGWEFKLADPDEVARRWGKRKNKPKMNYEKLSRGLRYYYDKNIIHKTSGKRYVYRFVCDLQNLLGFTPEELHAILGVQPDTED
# Summary of the method: as §1
# [10] = target: T8, ETV7 (Homo sapiens, UniProt Q9Y603 1-341); details: protein: recombinant; tags: N-terminal GST; dsDNA, one strand shown
# T8 sequence: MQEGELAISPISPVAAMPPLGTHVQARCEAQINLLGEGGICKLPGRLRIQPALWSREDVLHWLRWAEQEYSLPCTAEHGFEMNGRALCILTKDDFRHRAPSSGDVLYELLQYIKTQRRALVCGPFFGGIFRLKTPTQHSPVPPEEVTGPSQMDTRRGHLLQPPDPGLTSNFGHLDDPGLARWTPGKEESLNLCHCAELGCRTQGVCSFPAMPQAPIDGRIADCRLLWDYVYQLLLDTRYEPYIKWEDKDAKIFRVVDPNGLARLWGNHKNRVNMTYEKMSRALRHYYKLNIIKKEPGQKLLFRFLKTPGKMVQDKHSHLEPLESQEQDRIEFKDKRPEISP
# Summary of the method: as §1
# [11] = target: T9, ELF5 (Homo sapiens, UniProt Q9UKW6-2 1-255); details: protein: recombinant; tags: N-terminal GST; dsDNA, one strand shown
# T9 sequence: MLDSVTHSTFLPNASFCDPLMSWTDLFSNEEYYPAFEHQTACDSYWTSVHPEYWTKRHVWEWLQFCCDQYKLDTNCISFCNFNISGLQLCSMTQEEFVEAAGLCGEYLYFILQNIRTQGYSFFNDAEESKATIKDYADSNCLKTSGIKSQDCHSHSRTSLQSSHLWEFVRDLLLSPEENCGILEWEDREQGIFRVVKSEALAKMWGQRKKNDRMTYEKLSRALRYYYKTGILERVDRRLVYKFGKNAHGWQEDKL
# Summary of the method: as §1
# [12] = target: T10, ETV3 (Homo sapiens, UniProt P41162-2 1-143); details: protein: recombinant; tags: N-terminal GST; dsDNA, one strand shown
# T10 sequence: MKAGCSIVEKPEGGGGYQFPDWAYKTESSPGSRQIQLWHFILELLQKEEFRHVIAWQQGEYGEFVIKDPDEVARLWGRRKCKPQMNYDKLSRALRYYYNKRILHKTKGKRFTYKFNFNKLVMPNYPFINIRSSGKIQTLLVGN
# Summary of the method: as §1
# [13] = target: ETV6 (Homo sapiens, UniProt P41212 1-452); details: protein: recombinant; tags: N-terminal GST; dsDNA, one strand shown
# Summary of the method: as §1
# [14] = target: T11, GABPA (Homo sapiens, UniProt Q06546 1-454); details: protein: recombinant; tags: N-terminal GST; dsDNA, one strand shown
# T11 sequence: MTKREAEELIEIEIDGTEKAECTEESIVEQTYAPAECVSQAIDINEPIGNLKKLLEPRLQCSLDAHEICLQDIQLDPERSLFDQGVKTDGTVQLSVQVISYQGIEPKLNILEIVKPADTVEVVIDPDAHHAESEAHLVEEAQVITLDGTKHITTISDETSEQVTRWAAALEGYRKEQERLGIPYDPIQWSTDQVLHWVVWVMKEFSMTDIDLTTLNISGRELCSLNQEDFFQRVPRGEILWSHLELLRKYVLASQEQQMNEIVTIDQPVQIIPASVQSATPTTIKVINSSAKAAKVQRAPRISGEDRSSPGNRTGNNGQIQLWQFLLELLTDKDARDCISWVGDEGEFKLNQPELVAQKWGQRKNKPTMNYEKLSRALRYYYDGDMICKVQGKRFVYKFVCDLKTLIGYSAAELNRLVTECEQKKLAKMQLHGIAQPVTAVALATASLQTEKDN
# Summary of the method: as §1
# [15] = target: SPIB (Homo sapiens, UniProt Q01892 1-262); details: protein: recombinant; tags: N-terminal GST; dsDNA, one strand shown
# Summary of the method: as §1
# [16] = target: T12, FEV (Homo sapiens, UniProt Q99581 1-238); details: protein: recombinant; tags: N-terminal GST; dsDNA, one strand shown
# T12 sequence: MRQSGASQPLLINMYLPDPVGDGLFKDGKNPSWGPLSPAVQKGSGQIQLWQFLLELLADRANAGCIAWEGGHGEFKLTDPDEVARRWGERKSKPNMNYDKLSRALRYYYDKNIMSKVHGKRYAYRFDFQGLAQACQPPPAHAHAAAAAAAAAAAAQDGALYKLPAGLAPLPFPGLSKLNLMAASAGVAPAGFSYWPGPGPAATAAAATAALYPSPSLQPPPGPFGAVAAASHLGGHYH
# Summary of the method: as §1
# [17] = target: HSF1 (Homo sapiens, UniProt Q00613 1-529); details: protein: recombinant; tags: N-terminal GST; chain copies: 3; dsDNA, one strand shown
# Summary of the method: as §1
# Sequence of ELF1 (P32519 whole entry): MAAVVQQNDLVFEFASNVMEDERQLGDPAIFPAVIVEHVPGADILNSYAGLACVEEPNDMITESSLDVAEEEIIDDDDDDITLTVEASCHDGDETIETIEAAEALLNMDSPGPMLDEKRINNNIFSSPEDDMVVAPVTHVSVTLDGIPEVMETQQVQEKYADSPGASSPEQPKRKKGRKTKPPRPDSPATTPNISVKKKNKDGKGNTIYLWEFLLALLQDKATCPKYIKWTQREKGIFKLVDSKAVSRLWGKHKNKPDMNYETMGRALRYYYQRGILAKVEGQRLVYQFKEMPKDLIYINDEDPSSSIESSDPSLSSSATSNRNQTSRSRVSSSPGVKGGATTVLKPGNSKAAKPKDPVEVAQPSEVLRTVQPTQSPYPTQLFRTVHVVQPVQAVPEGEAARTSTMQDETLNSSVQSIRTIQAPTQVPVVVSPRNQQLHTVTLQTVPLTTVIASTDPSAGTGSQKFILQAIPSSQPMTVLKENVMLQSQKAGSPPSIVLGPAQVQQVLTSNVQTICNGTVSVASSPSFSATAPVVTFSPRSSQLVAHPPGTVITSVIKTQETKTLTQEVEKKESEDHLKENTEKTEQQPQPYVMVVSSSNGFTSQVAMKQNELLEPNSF
# Sequence of ETV6 (P41212 whole entry): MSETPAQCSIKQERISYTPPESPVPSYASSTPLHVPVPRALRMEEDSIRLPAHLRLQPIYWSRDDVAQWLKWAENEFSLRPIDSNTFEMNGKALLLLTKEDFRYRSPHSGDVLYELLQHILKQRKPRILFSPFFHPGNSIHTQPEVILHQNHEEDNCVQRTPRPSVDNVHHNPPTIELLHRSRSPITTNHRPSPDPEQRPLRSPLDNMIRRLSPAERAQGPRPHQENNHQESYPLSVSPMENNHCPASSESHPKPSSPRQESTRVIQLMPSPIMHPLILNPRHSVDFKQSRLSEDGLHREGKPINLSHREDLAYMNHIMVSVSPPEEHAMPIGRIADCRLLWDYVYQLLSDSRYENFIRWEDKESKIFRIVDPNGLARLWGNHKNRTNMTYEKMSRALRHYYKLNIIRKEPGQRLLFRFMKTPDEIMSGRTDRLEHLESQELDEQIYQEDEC
# Sequence of HSF1 (Q00613 whole entry): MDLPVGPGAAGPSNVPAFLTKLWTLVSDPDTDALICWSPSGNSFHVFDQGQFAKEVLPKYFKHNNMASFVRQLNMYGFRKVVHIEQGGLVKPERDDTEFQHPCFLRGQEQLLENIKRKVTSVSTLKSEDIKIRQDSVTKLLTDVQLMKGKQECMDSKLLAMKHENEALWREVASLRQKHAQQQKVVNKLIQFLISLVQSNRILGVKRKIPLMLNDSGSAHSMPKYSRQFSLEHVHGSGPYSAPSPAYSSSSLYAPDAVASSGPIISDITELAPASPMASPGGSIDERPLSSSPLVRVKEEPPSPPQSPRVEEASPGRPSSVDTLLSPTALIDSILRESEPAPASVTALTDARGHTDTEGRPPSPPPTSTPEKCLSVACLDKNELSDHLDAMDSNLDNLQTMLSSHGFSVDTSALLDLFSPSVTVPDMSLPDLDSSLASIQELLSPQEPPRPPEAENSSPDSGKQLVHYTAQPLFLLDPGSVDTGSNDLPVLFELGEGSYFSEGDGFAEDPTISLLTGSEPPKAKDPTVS
# Sequence of SPIB (Q01892 whole entry): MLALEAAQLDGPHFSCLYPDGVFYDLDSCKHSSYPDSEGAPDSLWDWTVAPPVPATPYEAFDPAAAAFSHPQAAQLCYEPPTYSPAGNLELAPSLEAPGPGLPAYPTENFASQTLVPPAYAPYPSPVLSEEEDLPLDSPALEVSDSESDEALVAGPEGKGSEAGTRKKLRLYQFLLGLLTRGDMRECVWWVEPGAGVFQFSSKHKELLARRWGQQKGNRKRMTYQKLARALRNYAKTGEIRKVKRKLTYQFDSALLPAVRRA
sequence,measurement,setting,value
GACACT,binding signal,[1],"1.01 fold enrichment (6-mer frequency, TF over GST control)"
same,binding signal,[2],"1.02 fold enrichment (6-mer frequency, TF over GST control)"
same,binding signal,[3],"1.03 fold enrichment (6-mer frequency, TF over GST control)"
same,binding signal,[4],"1.02 fold enrichment (6-mer frequency, TF over GST control)"
same,binding signal,[5],"1.06 fold enrichment (6-mer frequency, TF over GST control)"
same,binding signal,[6],"1.05 fold enrichment (6-mer frequency, TF over GST control)"
same,binding signal,[7],"1.1 fold enrichment (6-mer frequency, TF over GST control)"
same,binding signal,[8],"1.08 fold enrichment (6-mer frequency, TF over GST control)"
same,binding signal,[9],"1.05 fold enrichment (6-mer frequency, TF over GST control)"
same,binding signal,[10],"1.04 fold enrichment (6-mer frequency, TF over GST control)"
same,binding signal,[11],"1.05 fold enrichment (6-mer frequency, TF over GST control)"
same,binding signal,[12],"1.03 fold enrichment (6-mer frequency, TF over GST control)"
same,binding signal,[13],"1.13 fold enrichment (6-mer frequency, TF over GST control)"
GACTCA,binding signal,[1],"1.06 fold enrichment (6-mer frequency, TF over GST control)"
same,binding signal,[14],"1.02 fold enrichment (6-mer frequency, TF over GST control)"
same,binding signal,[15],"1.09 fold enrichment (6-mer frequency, TF over GST control)"
same,binding signal,[5],"1.04 fold enrichment (6-mer frequency, TF over GST control)"
same,binding signal,[16],"1 fold enrichment (6-mer frequency, TF over GST control)"
CTAGAG,binding signal,[17],"1.58 fold enrichment (6-mer frequency, TF over GST control)"
GTATGT,binding signal,[1],"1.04 fold enrichment (6-mer frequency, TF over GST control)"
same,binding signal,[3],"1.03 fold enrichment (6-mer frequency, TF over GST control)"
same,binding signal,[5],"1 fold enrichment (6-mer frequency, TF over GST control)"
same,binding signal,[7],"1.02 fold enrichment (6-mer frequency, TF over GST control)"
